We go through 21 compounds from PubChem BioAssay.

Calls of active or inactive are those of the source. Unless noted, no rule for the calls is given here.

The test system of test [1] is XIP peptide (Xip251-270) binding. Briefly: XIP fragment 251-270 binding compounds – biochemical, small-molecule microarray, fluorescence 635/667 nm, 0.1 µg/mL protein, primary screen (AID 1182). Conditions: fluorescent protein binding, 635 nm, higher = more signal, called active from +8 up or from −8 down.
For a further test, the system named is XIP peptide (Xip251-270). As to the kind of experiment: compounds binding XIP fragment 251-270 – biochemical, small-molecule microarray, fluorescence 635/667 nm, 0.5 µg/mL protein, primary screen (AID 1183). The following applies: fluorescence 635 nm, higher = more signal.
Test [2] can be described thus: blood-stage malaria parasite viability loss – strain 3D7, DAPI fluorescence, 100 nL, primary screen (AID 1184).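 Also: parasites grown inside human red blood cells in medium with human serum.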 Conditions: P. falciparum 3D7 growth, 3 d, higher = more signal.
For test [3], the target named is Homeobox protein Hox-A13 (Mus musculus) (UniProt Q62424). As to the kind of experiment: disruptors of Hoxa13 oligonucleotide interaction – biochemical, fluorescence polarization, labeled oligonucleotide, primary screen (AID 1185). The following applies: Hoxa13:DNA binding, 15 min, higher = more signal, called active from +8 up or from −8 down.
Test [4] is described as follows: blockers of DNA damage checkpoint Chk1 activation – imaging, HeLa, hydroxyurea, phospho-Chk1 antibody, percent positive cells, primary screen (AID 1186). The following applies: hydroxyurea-induced phospho-Chk1 immunofluorescence imaging, higher = more signal.
Test [5] is described as follows: blockers of DNA damage checkpoint Chk1 activation – imaging, HeLa, hydroxyurea, phospho-Chk1 nuclear intensity, primary screen (AID 1187). Conditions: hydroxyurea-induced phospho-Chk1 immunofluorescence imaging, higher = more signal.

Chain of Homeobox protein Hox-A13 (Mus musculus) (Q62424 whole entry, looked up): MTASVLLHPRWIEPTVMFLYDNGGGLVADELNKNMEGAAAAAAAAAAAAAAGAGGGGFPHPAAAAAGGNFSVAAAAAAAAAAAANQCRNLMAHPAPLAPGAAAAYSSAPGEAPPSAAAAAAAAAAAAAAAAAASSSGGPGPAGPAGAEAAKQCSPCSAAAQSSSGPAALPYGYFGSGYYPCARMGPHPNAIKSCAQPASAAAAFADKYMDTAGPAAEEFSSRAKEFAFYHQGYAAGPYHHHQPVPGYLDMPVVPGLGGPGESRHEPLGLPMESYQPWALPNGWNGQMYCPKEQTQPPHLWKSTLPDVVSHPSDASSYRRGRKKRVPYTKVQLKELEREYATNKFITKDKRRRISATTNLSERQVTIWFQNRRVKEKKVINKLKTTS

Turning to `COC(=O)c1c(CC[C@@H](CO)NC(=O)NCCn2cc(C3(O)CCCC3)nn2)oc(C(C)=O)c1C(=O)OC`, the composite z-score in test [1] was 0.333 (inactive); in the test with XIP peptide (Xip251-270), -0.0213. Besides, the z-score in test [2] was -0.72; in test [3] it was -1.9 (inactive); in test [4], 0.0528 (inactive); in test [5] it was -0.0849 (inactive).
For `CN1C=C(C(=O)OCCS(C)(=O)=O)C(C(=O)OCCS(C)(=O)=O)=CC(c2ccc(CO)cc2)=CC1C1CC1` (stereo unspecified), the figures for the composite z-score (in test [1]; with XIP peptide (Xip251-270)) were 0.943 (inactive) and -0.452, respectively. Further, the z-score in test [2] is -2.35; in test [3], -5.4 (inactive); in test [4] it was -1.15 (inactive); in test [5], 0.15 (inactive).
On to `COCCOC(=O)N1C(=O)[C@@]2(c3ccccc31)[C@H](c1ccccc1OCCO)N1[C@H](c3ccccc3)[C@H](c3ccccc3)OC(=O)[C@H]1[C@@H]2C(=O)N1CCN(c2ncccn2)CC1`, for which the composite z-score in test [1] was 1.04 (inactive); in the test with XIP peptide (Xip251-270), 0.799. Further, the z-score is -2.2 in test [2], -1.99 (inactive) in test [3], 0.0172 (inactive) in test [4] and 0.0629 (inactive) in test [5].
Consider `CC(C)N1C(=O)[C@@]2(Cc3ccccc31)c1ccccc1C(=O)N(Cc1ccccc1Cl)[C@H]2c1ccc(CO)cc1`, for which the composite z-score in test [1] is -0.26 (inactive); with XIP peptide (Xip251-270) it was 0.388. The z-score in test [2] was -0.113; in test [3] it was -0.978 (inactive); in test [4], -0.339 (inactive); in test [5] it was -0.458 (inactive).
Regarding `CCCCN1CC=CC23O[C@@H]4C=CCCOC(=O)C4[C@H]2C(=O)N(CCCCCCO)[C@@H]3C1=O` (stereo partly specified), the composite z-score in test [1] is 0.249 (inactive); in the test with XIP peptide (Xip251-270), 0.847. Moreover, the z-score in test [2] is -0.35; in test [3], -4.29 (inactive); in test [4], 0.809 (inactive); in test [5] it was 0.79 (inactive).
For `C=CC[C@]1(C(=O)NCc2ccccc2)N=C(c2ccc(OCCCO)cc2)O[C@H]1c1ccccc1N=[N+]=[N-]`, the composite z-score in test [1] is 0.525 (inactive); in the test on XIP peptide (Xip251-270), 0.699. In addition, the z-score in test [2] was -2.18; in test [3], -1.87 (inactive); in test [4], -0.22 (inactive); in test [5], 0.148 (inactive).
As to `COC(=O)C(CC#Cc1ccc2c(c1)[C@]1(C(=O)N2)[C@H](c2ccc(OCCO)cc2)N2[C@H](c3ccccc3)[C@H](c3ccccc3)OC(=O)[C@H]2[C@@H]1C(=O)Nc1nc2ccccc2s1)C(=O)OC`, the composite z-score was 0.081 (inactive) in test [1] and 0.54 in the test with XIP peptide (Xip251-270). Also, the z-score is -1.79 in test [2], 0.63 (inactive) in test [3], -0.378 (inactive) in test [4] and -0.763 (inactive) in test [5].
Turning to `CC(=O)NCCCC[C@@H]1NC(=O)[C@@H]2C[C@H](C(=O)NCCCCCNC(=O)CS)[C@H](c3cccc(OCCO)c3)N2C1=O`, the composite z-score in test [1] is 1.84 (inactive); in the test on XIP peptide (Xip251-270), 0.471. The z-score in test [2] is 0.246; in test [3], -3.21 (inactive); in test [4], -0.224 (inactive); in test [5] it was -0.27 (inactive).
Consider `COC(=O)[C@H](Cc1ccccc1)N[C@@H](/C=C/C1CC1)[C@H](O)Cc1ccccc1`, for which the composite z-score in test [1] was -0.207 (inactive); in the test on XIP peptide (Xip251-270), -0.432. Besides, the z-score in test [2] was -0.986; in test [3], -5.71 (inactive); in test [4], -0.157 (inactive); in test [5], -0.295 (inactive).
Turning to `C=CCOC(=O)[C@H]1[C@@H]2C(=O)O[C@@H](c3ccccc3)[C@@H](c3ccccc3)N2[C@@H](c2ccc(OCCOC(=O)[C@@H]3C[C@@H]4C(=O)N[C@@H](CCCCNC(C)=O)C(=O)N4[C@@H]3c3ccc(O)cc3)cc2)[C@]12C(=O)Nc1ccccc12`, the results for the composite z-score (in test [1]; in the test with XIP peptide (Xip251-270)) were 2.75 (inactive) and 0.818, respectively. Moreover, the z-score in test [2] was -1.8; in test [3], -1.89 (inactive); in test [4], -0.731 (inactive); in test [5], 0.21 (inactive).
`Cc1ccc(S[C@]2(C(=O)O)CC(=O)N(C(C)C)[C@@H]2c2ccc(CO)cc2I)cc1`: the composite z-score in test [1] is 0.534 (inactive); in the test with XIP peptide (Xip251-270) it was 0.837. Further, the z-score in test [2] was 0.14; in test [3], -3.85 (inactive); in test [4] it was -0.366 (inactive); in test [5], 0.0562 (inactive).
Regarding `O=C(CS)NCCCCCCNC(=O)[C@@H]1C[C@@H]2C(=O)NCC(=O)N2[C@@H]1c1cccc(OCCO)c1`, the results for the composite z-score (in test [1]; in the test with XIP peptide (Xip251-270)) were 0.67 (inactive) and 0.579, respectively. Besides, the z-score in test [2] is 0.132; in test [3], -2.98 (inactive); in test [4], 0.376 (inactive); in test [5] it was 0.376 (inactive).
As for `C=C(C)[C@@H]1CC=C(C(O)C2C=CC3C(=O)N(C)C(=O)C3N2Nc2ccccc2)CC1` (stereo partly specified), the figures for the composite z-score (in test [1]; with XIP peptide (Xip251-270)) were 0.469 (inactive) and 0.147, respectively. Moreover, the z-score in test [2] is -0.0575; in test [3], -4.59 (inactive); in test [4], -0.63 (inactive); in test [5], -0.968 (inactive).
As to `[N-]=[N+]=NCc1ccccc1[C@@H]1OC(c2ccc(OCCCO)cc2)=N[C@]1(Cc1ccccc1)C(=O)NCC(O)CO` (stereo partly specified), the results for the composite z-score (in test [1]; with XIP peptide (Xip251-270)) were -0.275 (inactive) and -0.0063, respectively. Also, the z-score in test [2] was -2.06; in test [3] it was -2.01 (inactive); in test [4] it was -0.0268 (inactive); in test [5], 0.117 (inactive).
In the case of `O[C@@H](Cc1ccccc1)[C@H]1C2C=CCCC=C2CN1Cc1cccc(Cl)c1` (stereo partly specified), the composite z-score is 0.164 (inactive) in test [1] and 0.421 in the test on XIP peptide (Xip251-270). Further, the z-score in test [2] was 0.461; in test [3] it was -7.63 (inactive); in test [4], 0.415 (inactive); in test [5], 0.0708 (inactive).
On to `COc1cc2c(cc1O)C(C1CC1)N(Cc1sc3ccccc3c1Cl)CC2` (stereo unspecified), for which the results for the composite z-score (in test [1]; with XIP peptide (Xip251-270)) were 0.275 (inactive) and 0.637, respectively. Further, the z-score in test [2] was -1.23; in test [3] it was -2.44 (inactive); in test [4], -0.147 (inactive); in test [5], 0.302 (inactive).
Consider `O=C1C[C@@](C(=O)NCCN2CCOCC2)(c2ccc([N+](=O)[O-])cc2)[C@@H](c2ccc(CO)cc2)N1CC12CC3CC(CC(C3)C1)C2`, for which the values for the composite z-score (in test [1]; in the test with XIP peptide (Xip251-270)) were 1.28 (inactive) and 0.795, respectively. In addition, the z-score was -1.29 in test [2], -4.58 (inactive) in test [3], -0.489 (inactive) in test [4] and -0.649 (inactive) in test [5].
As for `C=C[C@@H](COC(=O)OC(C)(C)C)N(Cc1ccc(OC)cc1)S(=O)(=O)c1ccc(Br)cc1`, the composite z-score was 0.323 (inactive) in test [1] and 0.219 with XIP peptide (Xip251-270). Besides, the z-score in test [2] is 0.605; in test [3], -0.981 (inactive); in test [4] it was 0.344 (inactive); in test [5] it was 0.447 (inactive).
On to `COC(=O)[C@@]1(Cc2ccccc2)N=C(c2ccc(OCCCO)cc2)O[C@H]1c1ccccc1`, for which the composite z-score in test [1] was 1.16 (inactive); in the test with XIP peptide (Xip251-270) it was 0.743. In addition, the z-score in test [2] is -1.92; in test [3], -4.38 (inactive); in test [4] it was -0.343 (inactive); in test [5], -0.094 (inactive).
As to `CC(C)NC(=O)[C@@H]1c2ccccc2C(=O)N(C2Cc3ccccc3C2)[C@H]1c1ccc(CO)cc1`, the values for the composite z-score (in test [1]; in the test on XIP peptide (Xip251-270)) were 0.536 (inactive) and 0.787, respectively. Also, the z-score in test [2] was -0.826; in test [3], -1.94 (inactive); in test [4] it was -0.24 (inactive); in test [5], 0.0987 (inactive).
On to `CCOC(=O)C[C@H]1[C@H](OC(=O)c2cc3ccccc3oc2=O)[C@@H](NC(=O)c2ccccc2)c2cc(OCCCO)ccc2N1C(=O)c1ccc2ccccc2n1`, for which the composite z-score in test [1] was -0.0302 (inactive); in the test on XIP peptide (Xip251-270) it was 0.503. In addition, the z-score in test [2] was -0.566; in test [3], -3.63 (inactive); in test [4], 0.091 (inactive); in test [5] it was 0.0741 (inactive).
